This note sets out measurements from PubChem BioAssay.

“And” between values parts separate entries of the source, which are not always exact repeats. Identical values can stand only once. The source made the active and inactive calls.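 How the source made its calls: active means thallium flux through the channel raised or lowered by more than 3 SD from vehicle-only wells, actives on both sides; inactive means the rest.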

The first test relates to F380Y/beta2Delta. The test is described as follows: modulators of BK channel variants, profiling panel, selectivity assay, cell-based, U2OS BacMam, thallium flux, beta subunits (AID 1259406).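 Further: initial slope of Thallos dye fluorescence rise after thallium is added; log ratio against the mean of 0.3% DMSO vehicle wells on the same plate.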 Particulars: at 30 µM.
As for `CC12CC3CC(C)(C1)CC(N)(C3)C2`, the log fold change Tl+ flux was 0.0288 (inactive).
Consider `CC(=O)OCC(CCn1cnc2cnc(N)nc21)COC(C)=O`, for which the log fold change Tl+ flux was -0.0244 (inactive).
For `S=c1nc[nH]c2nc[nH]c12`, the log fold change Tl+ flux is -0.00985 (inactive).
As to `Oc1c(Cl)cc(Cl)c2cccnc12`, the log fold change Tl+ flux is 0.437 (active).
In the case of `CC1=NS(=O)(=O)c2cc(Cl)ccc2N1`, the log fold change Tl+ flux was 0.0204 (inactive).
On to `OC(Cn1cncn1)(Cn1cncn1)c1ccc(F)cc1F`, for which the log fold change Tl+ flux was -0.000209 (inactive).
The same measure, in the same setting: in the case of `NCCc1ccc(O)c(O)c1` it was 0.0459 (inactive).
For `CN=C(NC#N)NCCSCc1nc[nH]c1C`, the log fold change Tl+ flux was -0.0232 (inactive).
On to `COc1c(N2CCNC(C)C2)c(F)cc2c(=O)c(C(=O)O)cn(C3CC3)c12` (stereo not drawn), for which the log fold change Tl+ flux is -0.045 (inactive).
As to `CC1COc2c(N3CCN(C)CC3)c(F)cc3c(=O)c(C(=O)O)cn1c23` (stereo not drawn), the log fold change Tl+ flux is 0.0472 (inactive).
Still for that read-out and setting: in the case of `O=C(C1CCCCC1)N1CC(=O)N2CCc3ccccc3C2C1` (stereo not drawn) it was 0.0335 (inactive); in that of `CCc1cc(C(N)=S)ccn1`, -0.0262 (inactive); in that of `CC1=C(/C=C/C(C)=C/C=C/C(C)=C/C(=O)O)C(C)(C)CCC1`, -0.0201 (inactive).
On the same count and under the same terms, as for `CCCCNc1cc(C(=O)O)cc(S(N)(=O)=O)c1Oc1ccccc1`, the figure is -0.0452 (inactive); as for `O=c1[nH]cnc2[nH]ncc12`, -0.00565 (inactive); as for `O=C1c2c(O)ccc(O)c2C(=O)c2c(NCCNCCO)ccc(NCCNCCO)c21`, 0.00615 (inactive).
In the case of `O=C(O)c1cc(=O)c2c(OCC(O)COc3cccc4oc(C(=O)O)cc(=O)c34)cccc2o1`, the log fold change Tl+ flux was -0.0103 (inactive).
On the same count and under the same terms, as for `CC(C)C(=O)Nc1ccc([N+](=O)[O-])c(C(F)(F)F)c1`, the figure is -0.0159 (inactive).
With `CC(COc1ccccc1)N(CCCl)Cc1ccccc1` (stereo not drawn), the log fold change Tl+ flux was -0.054 (inactive).
Take `CCCc1nc2c(C)cc(-c3nc4ccccc4n3C)cc2n1Cc1ccc(-c2ccccc2C(=O)O)cc1`: the log fold change Tl+ flux was 0.025 (inactive).
The same measure, in the same setting: in the case of `CC(=O)CC(c1ccccc1)c1c(O)c2ccccc2oc1=O` (stereo not drawn) it was 0.0322 (inactive); in that of `NS(=O)(=O)c1cc2c(cc1Cl)NCNS2(=O)=O`, -0.0515 (inactive); in that of `CS(=O)(=O)OCCCCOS(C)(=O)=O`, 0.00156 (inactive).
In the case of `CCOC(=O)C1=C(C)NC(C)=C(C(=O)OC)C1c1cccc([N+](=O)[O-])c1` (stereo not drawn), the log fold change Tl+ flux is -0.0689 (inactive).
Still for that read-out and setting: in the case of `COc1ccccc1OCCNCC(O)COc1cccc2[nH]c3ccccc3c12` (stereo not drawn) it was -0.29 (active); in that of `O=C(O)CCCc1ccccc1`, -0.00447 (inactive); in that of `NNCCc1ccccc1`, -0.0213 (inactive).
Regarding `CC1Cc2ccccc2N1NC(=O)c1ccc(Cl)c(S(N)(=O)=O)c1` (stereo not drawn), the log fold change Tl+ flux is 0.049 (inactive).
As to `CC(C)Cc1ccc(C(C)C(=O)O)cc1` (stereo not drawn), the log fold change Tl+ flux was 0.0321 (inactive).
Turning to `N[C@@H]1CONC1=O`, the log fold change Tl+ flux was -0.00859 (inactive) and -0.0479 (inactive).
For `CCN(Cc1ccncc1)C(=O)C(CO)c1ccccc1` (stereo not drawn), the log fold change Tl+ flux was -0.0245 (inactive).
Same read-out and setting: as for `CCCc1cc(=O)[nH]c(=S)[nH]1`, the figure is -0.0326 (inactive); as for `O=C(O)c1cccnc1`, 0.0201 (inactive).
On to `CC(C[N+](C)(C)C)OC(N)=O` (stereo not drawn), for which the log fold change Tl+ flux is -0.0155 (inactive).
For the compound `COc1ccc(Cl)cc1C(=O)NCCc1ccc(S(=O)(=O)NC(=O)NC2CCCCC2)cc1`, the log fold change Tl+ flux is 0.0268 (inactive).
Consider `N[C@@H](Cc1cc(I)c(Oc2cc(I)c(O)c(I)c2)c(I)c1)C(=O)O`, for which the log fold change Tl+ flux was 0.163 (active).
With `CC1(C)O[C@@H]2[C@@H](CO[C@@]3(COS(N)(=O)=O)OC(C)(C)O[C@@H]23)O1`, the log fold change Tl+ flux was 0.0184 (inactive).
Take `COCCOC(=O)C1=C(C)NC(C)=C(C(=O)OC(C)C)C1c1cccc([N+](=O)[O-])c1` (stereo not drawn): the log fold change Tl+ flux was -0.122 (active).
Take `NNC(=O)c1ccncc1`: the log fold change Tl+ flux is 0.00988 (inactive).

A further test has as its system F380Y/beta4. The description is as above. Particulars: at 30 µM.
In the case of `CC12CC3CC(C)(C1)CC(N)(C3)C2`, the log fold change Tl+ flux was 0.00566 (inactive).
The same measure, in the same setting: in the case of `CC(=O)OCC(CCn1cnc2cnc(N)nc21)COC(C)=O` it was 0.0232 (inactive).
Turning to `S=c1nc[nH]c2nc[nH]c12`, the log fold change Tl+ flux is -0.00864 (inactive).
As to `Oc1c(Cl)cc(Cl)c2cccnc12`, the log fold change Tl+ flux is 0.326 (active).
For the compound `CC1=NS(=O)(=O)c2cc(Cl)ccc2N1`, the log fold change Tl+ flux was -0.0353 (inactive).
`OC(Cn1cncn1)(Cn1cncn1)c1ccc(F)cc1F`: the log fold change Tl+ flux was 0.0309 (inactive).
On the same count and under the same terms, in the case of `NCCc1ccc(O)c(O)c1` it was 0.00195 (inactive); in that of `CN=C(NC#N)NCCSCc1nc[nH]c1C`, 0.031 (inactive).
As to `COc1c(N2CCNC(C)C2)c(F)cc2c(=O)c(C(=O)O)cn(C3CC3)c12` (stereo not drawn), the log fold change Tl+ flux was -0.0127 (inactive).
As to `CC1COc2c(N3CCN(C)CC3)c(F)cc3c(=O)c(C(=O)O)cn1c23` (stereo not drawn), the log fold change Tl+ flux is 0.0067 (inactive).
Consider `O=C(C1CCCCC1)N1CC(=O)N2CCc3ccccc3C2C1` (stereo not drawn), for which the log fold change Tl+ flux was 0.0341 (inactive).
On to `CCc1cc(C(N)=S)ccn1`, for which the log fold change Tl+ flux is 0.0197 (inactive).
Same read-out and setting: as for `CC1=C(/C=C/C(C)=C/C=C/C(C)=C/C(=O)O)C(C)(C)CCC1`, the figure is 0.0201 (inactive).
Turning to `CCCCNc1cc(C(=O)O)cc(S(N)(=O)=O)c1Oc1ccccc1`, the log fold change Tl+ flux is -0.00421 (inactive).
With `O=c1[nH]cnc2[nH]ncc12`, the log fold change Tl+ flux was 0.00785 (inactive).
Take `O=C1c2c(O)ccc(O)c2C(=O)c2c(NCCNCCO)ccc(NCCNCCO)c21`: the log fold change Tl+ flux is -0.0582 (inactive).
Regarding `O=C(O)c1cc(=O)c2c(OCC(O)COc3cccc4oc(C(=O)O)cc(=O)c34)cccc2o1`, the log fold change Tl+ flux was -0.0657 (inactive).
On the same count and under the same terms, in the case of `CC(C)C(=O)Nc1ccc([N+](=O)[O-])c(C(F)(F)F)c1` it was -0.0805 (inactive).
Same read-out and setting: in the case of `CC(COc1ccccc1)N(CCCl)Cc1ccccc1` (stereo not drawn) it was -0.0516 (inactive); in that of `CCCc1nc2c(C)cc(-c3nc4ccccc4n3C)cc2n1Cc1ccc(-c2ccccc2C(=O)O)cc1`, -0.000976 (inactive).
As to `CC(=O)CC(c1ccccc1)c1c(O)c2ccccc2oc1=O` (stereo not drawn), the log fold change Tl+ flux was 0.0212 (inactive).
Same read-out and setting: in the case of `NS(=O)(=O)c1cc2c(cc1Cl)NCNS2(=O)=O` it was -0.0186 (inactive).
As for `CS(=O)(=O)OCCCCOS(C)(=O)=O`, the log fold change Tl+ flux was 0.00072 (inactive).
For the compound `CCOC(=O)C1=C(C)NC(C)=C(C(=O)OC)C1c1cccc([N+](=O)[O-])c1` (stereo not drawn), the log fold change Tl+ flux is -0.0639 (inactive).
As to `COc1ccccc1OCCNCC(O)COc1cccc2[nH]c3ccccc3c12` (stereo not drawn), the log fold change Tl+ flux was 0.358 (active).
In the case of `O=C(O)CCCc1ccccc1`, the log fold change Tl+ flux is 0.0283 (inactive).
As for `NNCCc1ccccc1`, the log fold change Tl+ flux was 0.00368 (inactive).
Consider `CC1Cc2ccccc2N1NC(=O)c1ccc(Cl)c(S(N)(=O)=O)c1` (stereo not drawn), for which the log fold change Tl+ flux is 0.0552 (inactive).
With `CC(C)Cc1ccc(C(C)C(=O)O)cc1` (stereo not drawn), the log fold change Tl+ flux is 0.0254 (inactive).
As for `N[C@@H]1CONC1=O`, the log fold change Tl+ flux was 0.0351 (inactive).
For the compound `CCN(Cc1ccncc1)C(=O)C(CO)c1ccccc1` (stereo not drawn), the log fold change Tl+ flux was -0.0208 (inactive).
On to `CCCc1cc(=O)[nH]c(=S)[nH]1`, for which the log fold change Tl+ flux is 0.0238 (inactive).
For `O=C(O)c1cccnc1`, the log fold change Tl+ flux was 0.0275 (inactive).
As to `CC(C[N+](C)(C)C)OC(N)=O` (stereo not drawn), the log fold change Tl+ flux is 0.00469 (inactive).
`COc1ccc(Cl)cc1C(=O)NCCc1ccc(S(=O)(=O)NC(=O)NC2CCCCC2)cc1`: the log fold change Tl+ flux was 0.115 (active).
Still for that read-out and setting: as for `N[C@@H](Cc1cc(I)c(Oc2cc(I)c(O)c(I)c2)c(I)c1)C(=O)O`, the figure is 0.107 (active); as for `CC1(C)O[C@@H]2[C@@H](CO[C@@]3(COS(N)(=O)=O)OC(C)(C)O[C@@H]23)O1`, 0.0387 (inactive).
For `COCCOC(=O)C1=C(C)NC(C)=C(C(=O)OC(C)C)C1c1cccc([N+](=O)[O-])c1` (stereo not drawn), the log fold change Tl+ flux is -0.126 (active).
With `NNC(=O)c1ccncc1`, the log fold change Tl+ flux is 0.0513 (inactive).
